From PubChem BioAssay
Compounds with a hit are over-represented: about 1% of the library has one in this group of screens.
PKA kinase inh – blocks human protein kinase A activity; PKA Kemptide phosphorylation, Kinase-Glo ATP luminescence; AID 524; P17612; hit rate 0.1% among 65,000; inhibition, % at 6 µM;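 active = inhibition above the screen-wide mean inhibition plus 3 SD, cut at about 21% in these data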
DUSP1 inh – inhibitors of human MKP-1 phosphatase; recombinant MKP-1, OMFP hydrolysis fluorescence; AID 374; P28562; hit rate 0.15% among 65,000; inhibition, %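 (compounds tested at a single concentration somewhere between 10 and 100 µM)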;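 active = inhibition above about 50%, limit read from the data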
Cdc25B inh – human M-phase inducer phosphatase 2 inhibition. inhibition, %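 (compounds tested at 10 µM final in the well)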. P30305. recombinant Cdc25B, OMFP fluorescence Ex485/Em525. hit rate 0.1% among 65,000; in the data active = inhibition above about 50%
JNK3 inh – inhibitors of human JNK3 kinase; P53779; purified JNK3 kinase activity, HTS; inhibition, % at 8 µM; hit rate 0.61% among 60,000; AID 746; in the data active = inhibition above about 17%
ROCK2 inh – inhibitors of human Rho kinase 2 | O75116 | purified ROCK2, Kinase-Glo ATP depletion luminescence | inhibition, % at 6 µM | hit rate 0.35% among 60,000;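 active = inhibition above the screen-wide mean inhibition plus 3 SD, cut at about 18% in these data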
Target sequence (O75116 whole entry, looked up): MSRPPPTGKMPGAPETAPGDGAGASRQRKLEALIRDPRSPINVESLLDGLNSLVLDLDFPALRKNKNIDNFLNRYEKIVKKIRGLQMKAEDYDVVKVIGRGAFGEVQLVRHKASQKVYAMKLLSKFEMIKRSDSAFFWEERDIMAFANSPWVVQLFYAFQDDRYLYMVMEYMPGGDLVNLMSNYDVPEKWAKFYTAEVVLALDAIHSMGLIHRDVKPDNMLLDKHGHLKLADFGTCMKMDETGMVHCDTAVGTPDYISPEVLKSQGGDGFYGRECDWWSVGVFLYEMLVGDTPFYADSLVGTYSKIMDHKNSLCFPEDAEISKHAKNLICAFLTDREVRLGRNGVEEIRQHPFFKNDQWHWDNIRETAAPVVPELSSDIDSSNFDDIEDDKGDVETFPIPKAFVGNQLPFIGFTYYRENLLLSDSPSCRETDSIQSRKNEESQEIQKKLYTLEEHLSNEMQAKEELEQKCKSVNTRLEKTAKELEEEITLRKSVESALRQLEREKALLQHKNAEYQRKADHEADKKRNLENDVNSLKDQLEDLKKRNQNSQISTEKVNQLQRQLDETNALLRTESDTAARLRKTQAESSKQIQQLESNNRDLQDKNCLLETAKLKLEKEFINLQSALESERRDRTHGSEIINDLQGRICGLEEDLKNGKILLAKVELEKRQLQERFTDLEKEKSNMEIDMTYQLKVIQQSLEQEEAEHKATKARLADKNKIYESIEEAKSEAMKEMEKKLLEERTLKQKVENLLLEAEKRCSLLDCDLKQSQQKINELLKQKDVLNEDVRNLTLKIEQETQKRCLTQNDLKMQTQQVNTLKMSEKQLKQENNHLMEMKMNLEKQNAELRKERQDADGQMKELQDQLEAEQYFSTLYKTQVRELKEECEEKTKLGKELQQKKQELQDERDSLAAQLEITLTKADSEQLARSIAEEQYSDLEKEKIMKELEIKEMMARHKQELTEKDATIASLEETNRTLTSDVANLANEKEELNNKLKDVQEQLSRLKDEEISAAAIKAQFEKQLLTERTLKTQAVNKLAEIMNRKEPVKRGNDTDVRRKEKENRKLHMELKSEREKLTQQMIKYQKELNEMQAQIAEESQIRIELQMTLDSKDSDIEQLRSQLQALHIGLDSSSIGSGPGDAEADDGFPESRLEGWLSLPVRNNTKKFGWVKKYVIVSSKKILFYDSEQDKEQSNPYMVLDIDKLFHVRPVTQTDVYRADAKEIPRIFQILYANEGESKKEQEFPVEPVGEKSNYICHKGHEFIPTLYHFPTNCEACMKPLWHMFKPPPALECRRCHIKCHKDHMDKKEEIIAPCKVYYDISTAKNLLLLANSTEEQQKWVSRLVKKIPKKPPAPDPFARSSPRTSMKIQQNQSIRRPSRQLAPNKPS
Hsp90 inh – displaces geldanamycin probe from tumor Hsp90. inhibition, % at 30 µM. AID 429. NCI-N417 lysate Hsp90, Cy3B-geldanamycin FP displacement. hit rate 0.35% among 64,000. P07900;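 active = inhibition above 50%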
Hits are given with their value; – = inactive; · = no result shown.

SMILES	PKA kinase inh	DUSP1 inh	Cdc25B inh	JNK3 inh	ROCK2 inh	Hsp90 inh
COc1ccc(C(=O)CSc2nnc(CNc3nc(-c4ccccc4)cs3)n2C)cc1	–	–	–	–	–	–
CCOC1(OCC)N=C(N)C2(C#N)C(c3ccc(NC(C)=O)cc3)C12C#N (stereo not drawn)	–	–	–	–	26	–
CCOc1cc(C2C(C#N)=C(N)Oc3n[nH]c(-c4ccccc4)c32)ccc1O (stereo not drawn)	–	–	65	–	–	–
O=C(NCc1nc2ccccc2[nH]1)c1cccs1	–	–	–	28	–	–
OC[C@H]1O[C@@H](n2cnc3c(NCCc4ccccc4)ncnc32)C(O)[C@H]1O (stereo partly drawn)	·	·	·	·	·	–
O=C(CSc1nc2c([nH]c3ccccc32)c(=O)n1-c1ccccc1)N1CCOCC1	–	–	–	–	–	–
C[C@@](Cc1ccc(O)c(O)c1)(NN)C(=O)O	·	–	–	·	·	–
Cc1cc(N2CCOCC2)c2c(N)c(C)cc(C)c2n1	–	–	–	–	19	–
COc1cc(CC(=O)Nc2sccc2C(N)=O)cc(OC)c1OC	–	–	–	56	–	–
CC(C)OC(=O)CSc1nc2ccccc2s1	–	–	–	–	–	93
O=C(O)c1cc(NCc2ccc3c(c2)OCO3)ccc1N1CCOCC1	–	–	–	–	51	–
CC(=NCc1ccco1)c1c(O)n(C2CCCCC2)c(=O)[nH]c1=O	–	–	–	–	–	–
Fc1ccc2nc3[nH]c4ccccc4c3nc2c1	–	–	–	37	–	–
C1=CC2c3ccccc3NC(c3ccncc3)C2C1 (stereo not drawn)	–	–	–	–	–	–
Cn1ccnc1	·	·	·	·	·	–
CC1(C)NC(=O)N(c2ccc([N+](=O)[O-])c(C(F)(F)F)c2)C1=O	·	·	·	·	·	–
N#CC(C#N)=C(N)/C(C#N)=C/c1ccc(O)cc1	·	·	·	·	·	–
COc1ccccc1NC(=O)COc1ccc(CO)cc1Cl	–	–	–	19	–	–
COc1ccc(NCc2cc3ccccc3[nH]c2=O)cc1	–	–	–	–	–	–
COc1ccc2[nH]c(=O)c3c(c2c1)OC(C)(C)C=C3	–	–	–	–	23	–
COc1cccc(C2/C(=C(\O)c3c(C)nc4c(C)cccn34)C(=O)C(=O)N2CCCN(C)C)c1OC (stereo not drawn)	–	–	–	–	–	–
O=C(Cn1cnc2ccccc2c1=O)Nc1ccc2c(c1)OCCO2	–	–	–	–	–	–
N#CC(=C(\N)Sc1ccccc1N)/C(C#N)=C(/N)Sc1ccccc1N	·	·	·	·	·	–
CC(=O)Nc1nc(C)c(-c2csc(Nc3ccc(O)cc3)n2)s1	–	–	–	18	–	–
Cc1c(OCc2ccc(C(=O)O)o2)ccc2c3c(c(=O)oc12)CCC3	–	–	–	–	–	–
SMILES	PKA kinase inh	DUSP1 inh	Cdc25B inh	JNK3 inh	ROCK2 inh	Hsp90 inh
CC(=O)[C@]1(O)Cc2c(O)c3c(c(O)c2[C@@H](O[C@H]2C[C@H](N)[C@H](O)[C@H](C)O2)C1)C(=O)c1ccccc1C3=O	·	·	·	·	·	156
O=C(NCc1nc2ccccc2[nH]1)c1ccco1	–	–	–	–	–	–
COC(=O)c1c(NC(=O)Cc2cccs2)sc(C)c1C	–	–	–	18	–	·
Oc1[nH]c2ccccc2c1C=Nc1ccc2c(c1)OCCO2	–	–	–	35	–	–
COc1ccc(C(=O)COC(=O)CCn2nnc(-c3cccs3)n2)cc1	–	–	–	–	–	–
NCCC1CCCC(CCN)N1 (stereo not drawn)	·	·	·	·	·	–
C[N+](C)(C)CCO	·	·	·	·	·	–
Cc1cc(NC(=O)CSc2nc(-c3ccccc3)cs2)no1	–	–	–	–	18	–
Cc1cccc(/N=C/c2c(O)[nH]c3ccccc23)n1	–	–	–	30	–	–
Cc1c(C(=O)N2CCCCC2)sc(N)c1C#N	–	–	–	–	26	–
COc1cc(C)nc(NC(=O)COc2ccc(Cl)cc2C)n1	–	–	–	–	–	–
CC(C)(C)NCC(O)COc1nsnc1N1CCOCC1 (stereo not drawn)	·	·	·	·	·	–
CC1=NN(c2ccccc2)C(=O)C1	–	–	–	–	19	–
O=C(O)c1cc(=O)c2ccc(Cl)cc2[nH]1	·	·	·	·	·	–
COc1cc(NC(=O)C2CC(c3cccc(OC)c3OC)=NO2)cc(OC)c1OC (stereo not drawn)	–	–	–	69	–	–
CCCN1Cc2cccc(C(=O)NCc3ccc4c(c3)OCO4)c2C1=O	–	–	–	24	–	–
CC1(C2(O)CC(c3ccccc3)ON2)CCCCC1 (stereo not drawn)	–	–	–	–	–	–
CN(C)CCCNc1ccc(N(O)O)c2cccnc12	·	·	·	·	·	–
Cc1cc(N2C(=O)CCC2=O)n(-c2ccccc2)n1	–	–	–	–	–	–
O=C(Nc1nncs1)c1ccc(N2C(=O)C3C4C=CC(C4)C3C2=O)cc1 (stereo not drawn)	–	–	–	17	–	–
C=C(C)COc1ccc(-c2ncncc2Oc2ccc(OC)cc2)c(O)c1	–	–	–	–	–	–
COC(=O)c1cccc(Oc2nc3c(c(=O)n(C)c(=O)n3C)n2C(C)C)c1	·	–	–	·	·	–
CC1=CC(=C2C(=O)c3ccccc3C2=O)C=C(C)N1Cc1ccco1	–	–	–	34	–	–
O=C(Cn1cnc2ccccc2c1=O)NCCC(=O)Nc1ccc2c(c1)OCCO2	–	–	–	–	–	86
C(=N\c1nc2ccccc2n1CCN1CCCCC1)/c1cccs1	–	–	–	–	19	–
SMILES	PKA kinase inh	DUSP1 inh	Cdc25B inh	JNK3 inh	ROCK2 inh	Hsp90 inh
CCN1C(=O)N(CC)C(O)(c2ccccc2)C1(O)c1ccccc1 (stereo not drawn)	–	–	–	–	34	–
O=c1c2cc(N3CCOCC3)ccc2[nH]c(=S)n1Cc1ccco1	–	81	–	·	·	–
COc1ccc(CCNC[C@@H](O)c2ccc(O)cc2)cc1OC	·	·	·	·	·	–
CCOC(=O)c1c(C)[nH]c2ccc(O)cc12	–	–	–	18	–	–
O=C(CP(=O)(c1ccccc1)c1ccccc1)Nn1cnnc1	·	–	–	·	·	·
CCCc1nc(SCC(=O)Nc2cc(C)on2)c2ccccc2n1	–	–	–	21	–	–
O=C(Nc1ccc(N2CCOCC2)cc1)c1ccc2nc(-c3ccco3)c(-c3ccco3)nc2c1	–	–	–	–	–	–
COc1ccc(N2C(=O)CSC23C(=O)N2CCCc4cccc3c42)cc1 (stereo not drawn)	–	–	–	–	–	67
N#C/C(=C\c1ccc(O)c(O)c1)C(=O)Nc1ccccc1	·	·	·	·	·	83
CCc1cc2c(=O)[nH]cnc2s1	23	–	–	–	51	–
COc1ccc(NCc2cc3cc(OC)ccc3[nH]c2=O)cc1	–	–	–	–	–	88
Cn1ncc2c(NCc3ccccc3)ncnc21	–	–	–	18	–	–
N=S(=O)(O)Cc1noc2ccccc12	·	·	·	·	·	–
COc1ccc(OC)c(C(O)c2coc3ccc(O)c(CN4CCOCC4)c23)c1 (stereo not drawn)	–	–	–	–	–	–
